Source: PubChem BioAssay
In the library only some 0.9% were active in any assay of this set; here they are far more common.
RXFP1 antag = RXFP1 (human) relaxin receptor antagonism; HEK293-RXFP1, relaxin-stimulated cAMP HTRF, 30 min; stronger effect = lower value; activity change, negative = inhibition, % at 57.5 µM; 350,000 compounds, 0.59% hits; Q9HBX9;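 active = activity change of -60% or lower, but not beyond a set lower limit; inconclusive = change between -60% and -40%, or beyond the set limit; inactive = change above -40%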
Target sequence (Q9HBX9 whole entry, looked up): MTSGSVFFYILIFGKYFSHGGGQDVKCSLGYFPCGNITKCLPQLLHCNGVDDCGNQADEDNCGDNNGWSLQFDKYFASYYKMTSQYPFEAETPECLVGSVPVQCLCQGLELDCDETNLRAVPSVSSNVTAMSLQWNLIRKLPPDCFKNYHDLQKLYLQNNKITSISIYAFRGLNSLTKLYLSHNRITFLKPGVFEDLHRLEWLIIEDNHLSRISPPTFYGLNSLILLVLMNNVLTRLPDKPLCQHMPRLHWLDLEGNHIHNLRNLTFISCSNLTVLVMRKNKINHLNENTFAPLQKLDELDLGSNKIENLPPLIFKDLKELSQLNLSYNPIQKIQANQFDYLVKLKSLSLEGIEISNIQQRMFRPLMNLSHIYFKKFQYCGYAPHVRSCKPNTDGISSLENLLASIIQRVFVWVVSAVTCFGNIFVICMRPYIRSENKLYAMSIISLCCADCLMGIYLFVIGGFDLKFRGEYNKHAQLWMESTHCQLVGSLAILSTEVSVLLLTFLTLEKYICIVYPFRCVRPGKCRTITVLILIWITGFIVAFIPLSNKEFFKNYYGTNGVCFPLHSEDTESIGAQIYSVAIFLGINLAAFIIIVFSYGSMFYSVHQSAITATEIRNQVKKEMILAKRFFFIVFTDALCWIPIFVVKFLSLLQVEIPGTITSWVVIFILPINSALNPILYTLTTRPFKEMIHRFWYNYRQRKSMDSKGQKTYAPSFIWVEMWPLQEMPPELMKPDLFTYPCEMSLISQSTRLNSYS
RXFP1 ag = agonists of human relaxin receptor RXFP1; Q9HBX9; HEK293T-RXFP1 cAMP TR-FRET, 30 min; response scale: percent of porcine relaxin response, buffer zero; Potency, µM (titrated, usually from 57.5 µM), hits mostly activators; 370,000 compounds, 0.3% hits; AID 2676; active = well fitted activation curve with a large enough effect; inconclusive = small, poorly fitted or top-dose-only effect; note: nearly all actives have a fitted effect of over 60% in size
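HEK293 cells stably expressing RXFP1, treated 30 min at 37C with compounds plus PDE4 inhibitor Ro 20174; cAMP measured by HTRF TR-FRET. Normalized to buffer and 29 nM porcine relaxin; EC50 by Hill fit.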
gsp ag = activates gsp, the McCune-Albright syndrome mutation. gsp mutant cells, cAMP HTRF, 30 min. 340,000 compounds, 0.13% hits. Potency, µM (top dose mostly 76.9 µM), actives largely listed as activators; active = well fitted activation curve with a large enough effect; inconclusive = small, poorly fitted or top-dose-only effect, or another doubt; inactive = no such curve, though single readings can be large or run the other way; cell line not stated here;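 note: phosphodiesterase inhibitor Ro 20-1724 added with compounds to block cAMP breakdown; nearly all actives have a fitted effect of over 60% in size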
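Cells stably selected in G418 were plated at 2000/well, grown 16-24 hr, then given compounds in DMSO with the PDE inhibitor […] (300 uM solution added) for 30 min at 37C; cAMP was read by HTRF.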
gsp antag = gsp mutant antagonism; gsp-mutant cells, cAMP HTRF, 30 min; 340,000 compounds, 0.4% hits; Potency, µM (series often up to 76.9 µM), actives largely listed as inhibitors; calls by dose curve; cell line not stated here;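 note: intracellular cAMP measured with PDE inhibitor Ro 20-1724 present during compound exposure; nearly all actives have a fitted effect of over 65% in size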
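G418-selected cells were plated in DMEM/10% FBS for 16-24 h at 37C, then treated with compounds plus the PDE inhibitor […] (300 uM solution added) for 30 min at 37C. Intracellular cAMP was measured by HTRF after 30 min lysis at room temperature.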
Large screens that a line does not name were inactive.

CCN1CCc2c(sc(NC(=S)NC(=O)c3ccc(Cl)cc3)c2C(N)=O)C1	RXFP1 antag -110.3
Cc1ccc(C)c(N2CCN(C(=O)CCS(=O)(=O)c3ccc4c(c3)NC(=O)CO4)CC2)c1	gsp antag 50µM
O=[N+]([O-])c1cccc(S(=O)(=O)Nc2ccc(-c3ccc(N4CCOCC4)nn3)cc2)c1	gsp antag inconclusive
O=C1CCSC2(C(=O)N(Cc3ccc(F)cc3)c3ccccc32)N1c1ccccc1 (centres undefined)	RXFP1 antag -62.3 (no result: gsp ag, gsp antag)
Cc1ccc(NC(=O)C2CCCN(S(=O)(=O)c3ccc4[nH]c(=O)ccc4c3)C2)cc1Cl (centres undefined)	none (no result: gsp ag, gsp antag)
O=C(NC(=S)Nc1nc(-c2ccccc2)cs1)c1ccco1	RXFP1 antag -63
Cc1cccc(C(=O)Nc2sc(C(=O)N3CCCC3)c(C)c2C#N)c1	gsp antag 32µM
COc1cc(NC(=O)COc2cccc3c2OC(C)(C)C3)cc(OC)c1OC	gsp antag 35µM
Cc1cc(C)c(NC(=O)C(C)n2nc(C)c3sc4ccccc4c3c2=O)c(C)c1 (centres undefined)	none (no result: gsp ag, gsp antag)
O=C(C1CC1)N1N=C(c2cccc(Br)c2)CC1(O)C(F)(F)F (centres undefined)	none
Cc1nnc(-c2ccc(Oc3ccc(Br)cc3)c([N+](=O)[O-])c2)o1	gsp antag 50µM
CCCCOc1ccccc1Cn1c(=O)sc2ccccc21	RXFP1 antag -68 (no result: gsp ag, gsp antag)
COc1ccc(-n2c(SCC(=O)Nc3ccccc3)nc(O)cc2=O)cc1	none
Fc1ccc(CN2CCN(c3ncnc4scc(-c5ccc(F)cc5)c34)CC2)cc1	RXFP1 antag -67.9
O=C(Nc1ccc(Cl)cn1)C1C(c2ccccc2)C1(Cl)Cl (centres undefined)	RXFP1 antag -98
O=C(NCc1ccc(Cl)cc1)c1cnc(N2CCOCC2)c2ccccc12	none (no result: gsp ag, gsp antag)
NC[C@H]1O[C@H](O[C@H]2[C@H](O[C@@H]3O[C@H](CO)[C@@H](O)[C@H]3O)C(O)[C@H](N)C[C@@H]2N)[C@H](N)[C@@H](O)[C@@H]1O (some centres undefined)	none (no result: RXFP1 ag, gsp ag, gsp antag)
N#Cc1c(Cl)nsc1NC(=O)c1ccccc1	gsp antag 32µM
O=C(CN1CCN(Cc2ccc3c(c2)OCO3)CC1)Nc1cc(S(=O)(=O)N2CCCC2)ccc1Cl	none
Cc1ccc(-c2nc(C(=O)NCC3CCCO3)cc3c2[nH]c2ccccc23)cc1 (centres undefined)	gsp antag inconclusive (no result: RXFP1 antag, gsp ag)
CCOC(=O)c1sc(NC(=O)c2nc(SC)ncc2Cl)c(C(=O)OCC)c1C	none (no result: RXFP1 antag, gsp ag, gsp antag)
CN(C(=O)c1cc(S(=O)(=O)N2CCc3ccccc32)cn1C)C1CCCCC1	RXFP1 antag -103.4
Cc1ccc(CN(C(=O)c2ccccc2Br)C2CCS(=O)(=O)C2)o1 (centres undefined)	none (no result: gsp ag, gsp antag)
Cc1ccc(S(=O)(=O)C(C#N)c2nc3ccccc3nc2N2CC(C)OC(C)C2)cc1C (centres undefined)	gsp antag 40µM
CCOc1ccc(OCC)c(NC(=O)C(NS(=O)(=O)c2cccs2)c2ccccc2)c1 (centres undefined)	none (no result: RXFP1 antag, gsp ag, gsp antag)
COc1ccccc1CN1CCC(CNC(=O)c2cnn(-c3ccc(Cl)cc3)c2C2CCN(C(=O)OC(C)(C)C)CC2)CC1	RXFP1 antag -61 (no result: gsp ag, gsp antag)
CCOc1cc(/C=C2\CN(C)C/C(=C\c3ccc(O)c(OCC)c3)C2=O)ccc1O	none
Cc1ccccc1/C=C1\Sc2ccc(C(=O)N3CCN(c4ccccn4)CC3)cc2N(C)C1=O	gsp antag inconclusive
c1ccc(CN=C2NN=C(c3ccccc3)CS2)cc1	none
CCOC(=O)Cc1csc(NC(=O)COc2ccc(N(C)S(=O)(=O)c3cccs3)cc2)n1	gsp antag 35.5µM
C/C(CC(=O)Nc1ccc2c(c1)OCCO2)=N\NC(=O)COc1ccc(C)cc1	RXFP1 antag -77, gsp ag inconclusive
O=C(NC12CC3CC(CC(C3)C1)C2)c1ccc(Br)o1	RXFP1 antag -110.2
O=C(Nc1ccc2nc(SCC(=O)N3CCCC3)sc2c1)c1ccc(Br)cc1	none (no result: gsp ag, gsp antag)
CCN1CCc2c(sc(NC(=O)c3ccc4ccccc4c3)c2C(N)=O)C1	none (no result: RXFP1 antag, gsp ag, gsp antag)
COc1ccc(C2c3ccc4ccccc4c3Oc3ncn(CCO)c(=N)c32)cc1 (centres undefined)	gsp ag inconclusive
CC1CCC(NC(=O)c2ccc3c(c2)N(Cc2cccc(F)c2)C(=O)c2ccccc2S3)CC1 (centres undefined)	none (no result: gsp ag, gsp antag)
